{
  "source": "the supplement of paper PMC9925115",
  "note": "± gives the uncertainty stated by the source.",
  "data": [
    {"tested_on": "FLX1", "experiment": "cell viability z-score within plate (CellTiter-Glo), mean of 3 biological replicates; higher = higher viability relative to plate (less growth inhibition)", "details": "2 µM; time (hr): 120", "experimental": "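FLX1 fibrolamellar carcinoma cells (DNAJB1-PRKACA fusion), 600 cells/well in 384-well plates, treated with a Selleck kinase inhibitor library (L1200) at 2 uM for 5 days (120 hr); viability by CellTiter-Glo. A z-score was computed within each plate and averaged over three biological replicates.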", "values": [
      {"smiles": "Cn1cc(C2=C(c3cn(C4CCN(Cc5ccccn5)CC4)c4ccccc34)C(=O)NC2=O)c2ccccc21", "cell viability z-score within plate": "-2.47 ± 0.57"},
      {"smiles": "Cc1ccccc1-n1c(Cn2ncc3c(N)ncnc32)nc2cccc(C)c2c1=O", "cell viability z-score within plate": "0.16 ± 0.68"},
      {"smiles": "CC(C)(C)c1cc(C=C(C#N)C#N)cc(Br)c1O", "cell viability z-score within plate": "-0.784 ± 0.7"},
      {"smiles": "O=c1[nH]c2ccc(Cl)cc2c(N[C@@H]2CN3CCC2CC3)c1-c1nc2ccccc2[nH]1", "cell viability z-score within plate": "0.562 ± 0.43"},
      {"smiles": "CC(C)(C)c1cc(C=C(C#N)C#N)cc(C(C)(C)C)c1O", "note": "[Tyrphostin 9]", "cell viability z-score within plate": "0.448 ± 0.24"},
      {"smiles": "CCN1CCN(C(=O)Cc2ccc(Nc3ncc(F)c(Nc4ccc(C(=O)Nc5ccccc5Cl)cc4)n3)cc2)CC1", "note": "[Aurora A Inhibitor I]", "cell viability z-score within plate": "-0.367 ± 0.29"}
    ]}
  ]
}
